# Measured values: paper PMC4336329 (PLoS ONE, 2015)
# About 14,000 (4.5%) of roughly 310,000 compounds showed an effect of 50% or more. The effect is printed as a negative number. The list comes from a sample in which strong results are over-represented; it also holds similar structures and randomly drawn compounds.
# Molecular target: human ether-à-go-go-related gene (hERG) potassium channel (human, UniProt Q12809)
# Experiment: primary screen, population patch clamp on CHO cells stably expressing hERG; higher = less effect of the substance
# 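Also: peak tail current of the secondary pulse compared with the same well before compound.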
# Sequence of human ether-à-go-go-related gene (hERG) potassium channel (Q12809 whole entry, looked up): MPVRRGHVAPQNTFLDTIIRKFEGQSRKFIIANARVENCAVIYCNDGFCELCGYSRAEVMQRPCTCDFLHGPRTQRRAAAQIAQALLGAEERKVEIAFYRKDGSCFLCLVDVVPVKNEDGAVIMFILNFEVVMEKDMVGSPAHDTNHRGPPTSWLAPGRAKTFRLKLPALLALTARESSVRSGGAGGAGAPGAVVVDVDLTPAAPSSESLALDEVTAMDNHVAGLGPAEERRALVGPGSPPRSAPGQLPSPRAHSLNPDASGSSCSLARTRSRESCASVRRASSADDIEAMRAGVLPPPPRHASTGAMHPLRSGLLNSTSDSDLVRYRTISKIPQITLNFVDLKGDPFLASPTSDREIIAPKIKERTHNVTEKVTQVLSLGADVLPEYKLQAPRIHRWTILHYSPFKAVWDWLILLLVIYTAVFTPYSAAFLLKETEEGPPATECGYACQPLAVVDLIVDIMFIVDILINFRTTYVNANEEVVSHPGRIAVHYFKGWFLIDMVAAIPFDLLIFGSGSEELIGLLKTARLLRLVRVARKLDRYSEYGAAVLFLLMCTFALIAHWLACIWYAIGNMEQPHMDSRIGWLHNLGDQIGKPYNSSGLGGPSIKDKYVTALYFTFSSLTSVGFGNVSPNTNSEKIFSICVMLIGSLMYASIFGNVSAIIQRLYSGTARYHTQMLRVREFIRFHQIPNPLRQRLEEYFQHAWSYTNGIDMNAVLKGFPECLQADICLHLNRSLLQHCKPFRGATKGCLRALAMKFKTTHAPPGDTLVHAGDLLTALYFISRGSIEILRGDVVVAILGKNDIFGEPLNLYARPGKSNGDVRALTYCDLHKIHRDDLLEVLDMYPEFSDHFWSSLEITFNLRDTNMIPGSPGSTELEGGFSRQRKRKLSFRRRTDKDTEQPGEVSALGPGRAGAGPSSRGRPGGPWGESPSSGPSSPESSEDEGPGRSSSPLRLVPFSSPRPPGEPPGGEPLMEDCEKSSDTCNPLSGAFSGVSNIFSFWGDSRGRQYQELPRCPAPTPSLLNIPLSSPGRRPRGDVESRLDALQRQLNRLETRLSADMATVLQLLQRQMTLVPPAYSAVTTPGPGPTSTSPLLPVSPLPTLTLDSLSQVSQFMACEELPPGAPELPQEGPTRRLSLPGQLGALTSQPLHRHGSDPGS
row,SMILES,"hERG current change (%, negative = inhibition) at 10uM [%]"
1,COc1ccc(/C=N/n2cncn2)cc1Cn1cc([N+](=O)[O-])cn1,-32.1
2,CCc1cc2c(=O)n(-c3ccccc3)cnc2s1,5.13
3,OC(COc1ccccc1)Cn1c2ccccc2c2ccccc21 (centres unmarked),6
4,COc1ccc(NC(=S)N(CCN(C)C)C(C)c2ccco2)cc1 (centres unmarked),-16.6
5,Cc1cc(Nc2cccc(O)c2)c2ccccc2n1.Cl,-64.2
6,O=C(Nc1ccc(Cl)c(Cl)c1)NC1CCS(=O)(=O)C1 (centres unmarked),-8.07
7,Cc1cccc(C(=O)N2CCC(c3nc(-c4ccc(S(=O)(=O)N5CCOCC5)cc4)no3)CC2)c1,-3.33
8,COc1cccc(N2CC(C(=O)Oc3ccc4ccccc4c3)CC2=O)c1 (centres unmarked),-7.91
9,O=C(COC(=O)c1ccco1)NC(c1ccccc1)c1ccccc1,3.56
10,Cc1cc(C)c(S(=O)(=O)N2CCN(C(=O)CCn3nc(C)c(C)c3C)CC2)c(C)c1,-35.8
11,CC(C)(C)c1ccc(C(=O)N2CCN(CCNC(=O)C(=O)Nc3ccc(F)cc3)CC2)cc1,-52.5
12,Cc1ccc(NC(=S)N(CCCN2CCOCC2)Cc2ccco2)cc1,4.36
13,Cc1ccc(C)c(S(=O)(=O)N2CCN(C(=O)c3ccc(OCc4c(C)noc4C)cc3)CC2)c1,-21.9
14,COc1ccc(C(C(O)C(=O)c2c[nH]c3ccccc23)N2CCN(c3ccc(OC)cc3)CC2)cc1 (centres unmarked),-7.36
15,O=S(=O)(c1ccc2ccccc2c1)N1CCN(S(=O)(=O)N2CCOCC2)CC1,-0.31
16,COC(=O)c1ccc(CNC(=O)COC(=O)Cc2ccsc2)cc1,-6.64
17,CCN(C(=O)C1CCN(c2nc(-c3ccc(OC)cc3)no2)CC1)c1ccccc1,-24.7
18,CS(=O)(=O)Nc1cccc(C2=NN(C(=O)c3cccc([N+](=O)[O-])c3)C(c3cccs3)C2)c1 (centres unmarked),-13.4
19,N#Cc1ccccc1OCC(=O)NCC1(N2CCCCC2)CCCCC1,-29.4
20,CCOc1ccc(CN(C)C(C)C(=O)NCCc2ccc(F)cc2)cc1 (centres unmarked),-71.5
21,Fc1ccc(N2CN(Cc3cccnc3)CNC2=S)cc1,10.7
22,CCN(Cc1nc(-c2cccc(Cl)c2)no1)CC1CCCO1 (centres unmarked),1.7
23,CC(C)(C)NC(=O)c1ccc2c(c1)N(CC(=O)NC1CCCC1)C(=O)C(C)(C)O2,8.72
